Test results reported in ChEMBL document CHEMBL1157539, “Thousands of chemical starting points for antimalarial lead identification” (Nature, 2010).

What was measured:
Type in all cases: functional
[1] = system: Plasmodium falciparum; test: GSK_TCMDC: Inhibition of Plasmodium falciparum 3D7 in whole red blood cells, using parasite LDH activity as an index of growth. Test compounds present at 2uM
[2] = system: Plasmodium falciparum; test: GSK_TCMDC: Inhibition of Plasmodium falciparum Dd2 in whole red blood cells, using parasite LDH activity as an index of growth. Test compounds present at 2uM
[3] = system: HepG2; test: GSK_TCMDC: Percent inhibition of human HepG2 cell line. Test compounds present at 10uM.

Compound | Inhibition [1] [%] | Inhibition [2] [%] | Inhibition [3] [%]
CN(C)c1ccc(C=C2SC(=O)N=C2Nc2ccccc2)cc1 | 97 | 96 | 42
Cc1nnsc1C(=O)Nc1cccc(-c2cccc(-c3nc4ccccc4[nH]3)c2)c1 | 100 | 34 | 14
COc1ccc(NC(=O)Nc2cccc(-c3ccncc3)c2)cc1N1CCN(C)CC1 | 98 | 57 | 9
CCCCCCCCNCC(O)c1cc(-c2ccc(Cl)cc2)nc2cc(C)ccc12 (centres undefined) | 99 | 99 | 0
O=C(NCc1ccccc1)Nc1ccc(-c2cccc(-c3nc4cc(C(F)(F)F)ccc4[nH]3)c2)cc1 | 97 | 23 | 56
COc1cc(Cc2cnc(N)nc2N)cc(CC(C)O)c1O (centres undefined) | 93 | 2 | 0
COc1cc2nc(N3CCC(CNC(=O)c4ccc(-c5ccc(C(=O)N(C)C)cc5)c(OCCO)c4)CC3)nc(N)c2cc1OC | 96 | 18 | 10
CS(=O)(=O)NCCCNCc1cccc(-c2cccc(-c3nc4cc(F)ccc4[nH]3)c2)c1.O=C(O)C(F)(F)F | 100 | 5 | 4
Fc1ccc2[nH]c(-c3ccc(-c4ccc(CN5CCN(CCN6CCOCC6)CC5)cc4)s3)nc2c1.O=C(O)C(F)(F)F | 99 | 98 | 39
O=C(Nc1ccc(F)c(Cl)c1)c1cc([N+](=O)[O-])cc2cn[nH]c12 | 100 | 67 | 32
COc1ccc(C(=O)N2CCC3(CC2)C(=O)N(CC(=O)NCC2CCCCC2)CN3c2ccccc2)cc1 | 100 | 99 | 18
COc1ccc(N2CCN(CCCCNC(=O)c3ccc(/C=C/c4ccc(Cl)c(Cl)c4)cc3)CC2)c(OC)c1 | 100 | 51 | 51
N#Cc1ccc2[nH]c(-c3cc(-c4cccc(F)c4)cnc3N)nc2c1.O=C(O)C(F)(F)F | 100 | 93 | 46
Cc1cc(C2CCN(CCCCNC(=O)c3ccc(NC(=O)c4ccc(Cl)cc4)cc3)CC2)c(C)cc1OC(C)C.Cl | 100 | 92 | 22
CNC(=O)c1cnc(Nc2ccc(N3CCOCC3)cc2)nc1Nc1cccc(O)c1.O=C(O)C(F)(F)F | 90 | 78 | 23
CCc1c[nH]c2c(N3CCCC3=O)cc(C(=O)N[C@@H](Cc3ccccc3)[C@H](O)CNC(C)(C)c3cccc(C(F)(F)F)c3)cc12.O=CO | 98 | 99 | 10
CC(C)C[C@H](Nc1ccnc(NCC2CCCCC2)n1)C(=O)Nc1ccccc1.O=C(O)C(F)(F)F | 87 | 42 | 6
COc1ccc2nc3cc(Cl)ccc3c(NCCCN3CCNCC3)c2c1.Cl | 100 | 74 | 18
COc1ccc(F)cc1-c1ccc(C(=O)N2CCCN(c3ccc(C#N)cn3)CC2)cc1 | 99 | 100 | 9
Cl.N=c1c2c(n(Cc3cccc(Cl)c3)c3c1CCC3)CCCC2 | 97 | 86 | 0
O=C(O)C(F)(F)F.O=C(O)Cc1ccc(-c2c[nH]c3ncc(-c4cccc5ncccc45)cc23)cc1 | 95 | 0 | 7
COc1ccc(CNC2CCN(C)CC2)cc1-c1ccc(S(=O)(=O)NCCN2CCCC2)s1.O=C(O)C(F)(F)F | 90 | 1 | 2
O=C(Nc1ccc2nc3n(c(=O)c2c1)CCCCC3)C(=O)N1CCN(c2ccc(F)cc2)CC1 | 93 | 86 | 10
COc1ccc(C2CC(=O)C3=C(C2)NC(C)=C(C(=O)OC2CCCC2)C3c2ccc(O)cc2)cc1OC (centres undefined) | 97 | 92 | 0
Cc1cccc2nc(-c3cccc(-c4cccc(NC(=O)CN5CCN(C)CC5)c4)c3)[nH]c12 | 100 | 99 | 76
CCn1c(-c2nonc2N)nc2cnc(Oc3cccc(NC(=O)c4ccc(OCCN(C(C)C)C(C)C)cc4)c3)cc21 | 97 | 10 | 63
Cc1cccc2nc(-c3cccc(-c4ccc(NC(=O)C(C)CN5CCOCC5)cc4)c3)[nH]c12 (centres undefined) | 93 | 30 | 7
Cc1cccc2nc(-c3cccc(-c4cccc(NC(=O)c5cn(C)c(=O)n5C)c4)c3)[nH]c12 | 99 | 80 | 5
